Records with an inconclusive call do not appear. A number with no mark means an inactive call. Calls come from the whole dose curve; as a rule, active = well fitted inhibition curve with a large enough effect; inconclusive = small, poorly fitted or top-dose-only effect; inactive = flat fitted curve, though single readings scatter.

Results on 27 compounds are retold here after PubChem BioAssay (NCATS).
% is set by controls: 0 for no effect and ±100 for the full control effect.

Sequence of Calcium and integrin-binding protein 1 (Homo sapiens) (Q99828 whole entry, looked up): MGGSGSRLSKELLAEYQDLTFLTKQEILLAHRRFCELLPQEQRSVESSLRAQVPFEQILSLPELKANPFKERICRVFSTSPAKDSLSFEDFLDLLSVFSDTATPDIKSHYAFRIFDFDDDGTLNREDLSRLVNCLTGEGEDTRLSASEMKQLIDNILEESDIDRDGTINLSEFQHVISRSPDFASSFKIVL

This test has as its target Calcium and integrin-binding protein 1 (Homo sapiens) (UniProt Q99828). Nature of the test: Primary qHTS for Identification of Calcium Integrin Binding Protein 1 (CIB1) Competitor (AID 1508620). Note: top concentration of the series differs between compounds. To be noted: CIB1-GST / FITC-alphaIIb peptide fluorescence polarization; series mostly up to 57.7 µM; activity change, negative = inhibition: at the top concentration. Put shortly:
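Fluorescence polarization competition: GST-tagged CIB1 (1 uM final) preincubated with compound 15 min at room temperature, then FITC-labelled alphaIIb peptide (100 nM final) added. After 15 min at room temperature, polarization read at Ex 480/Em 540.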
In general terms: In qHTS, concentration-response curves come from the screen itself.
Regarding `CCN=C1N[C@@H]2[C@@H](O)[C@H](O)[C@@H](CO)O[C@@H]2S1`, the “activity change, negative = inhibition” value was 1.53% [at 114 µM]. With `CC(=O)O[C@@]1(C)[C@@H]2CC(=C(C)C)C(=O)C[C@@]2(C)CC[C@H]1OC(=O)C1(C)OC1C` (some centres not stated), the “activity change, negative = inhibition” value was 0.619%. Turning to `C=C1C(OC(C)=O)[C@@]23CCC4[C@](C)(C(=O)O)CCC[C@@]4(C)[C@]2(O)CC[C@H]1C3` (some centres not stated), the “activity change, negative = inhibition” value is 4.41%. Regarding `CC(=O)OC1C(C)C2C(OC3OC(CO)C(O)C(O)C3O)OC=C(C(=O)O)C2C1OC(=O)c1ccccc1` (configuration not stated), the “activity change, negative = inhibition” value is 3.07%. As for `C[C@]1(O)CC[C@@H]2C(C(=O)O)=CO[C@@H](O[C@@H]3O[C@H](COC(=O)/C=C/c4ccc(O)c(O)c4)[C@@H](O)[C@H](O)[C@H]3O)[C@@H]21`, the “activity change, negative = inhibition” value is 0.297%. In the case of `CC(=O)O[C@H]1C[C@@H](O)C(C)(C)C2C[C@@H](OC(C)=O)[C@]3(C)C(CC[C@@]4(C)[C@H](c5ccoc5)OC(=O)[C@H]5O[C@]543)[C@]21C` (some centres not stated), the “activity change, negative = inhibition” value was 1.27%. As to `O=C(O)CCc1cc2ccoc2cc1O[C@@H]1O[C@H](CO)[C@@H](O)[C@H](O)[C@H]1O`, the “activity change, negative = inhibition” value is 5.34%. For `CC(C)c1ccc2c(c1)C(O)CC1C(C)(C(=O)O)CCCC21C` (configuration not stated) the value was 5.16%. Take `COc1cc(CC2COC(c3ccc(OC4OC(CO)C(O)C(O)C4O)c(OC)c3)C2CO)ccc1O` (configuration not stated): the “activity change, negative = inhibition” value is -2.64%. Turning to `CC1(C)CCCC2(C)c3c4c(c(=O)oc(=O)c3=CCC12)=CCC1C(C)(C)CCCC41C` (configuration not stated), the “activity change, negative = inhibition” value is -0.833%. For `CC1(C)CC[C@]2(C(=O)O[C@@H]3O[C@H](CO)[C@@H](O)[C@H](O)[C@H]3O)CC[C@]3(C)C(=CCC4[C@@]5(C)C[C@@H](O)[C@H](O)[C@@](C)(CO)C5[C@H](O)C[C@]43C)C2C1` (some centres not stated) the value was 3.88% [at 30.2 µM]; for `CC(=O)OC[C@]12[C@H](OC(C)=O)[C@H](OC(=O)c3ccccc3)[C@@H]3[C@@H](OC(C)=O)[C@]1(OC3(C)C)[C@H](C)C[C@H](OC(=O)c1ccccc1)[C@@H]2OC(=O)c1ccccc1`, -2.69% [at 30.2 µM]. As to `CC[C@H](C)[C@H](NC(=O)[C@H](Cc1ccc(O)cc1)NC(=O)[C@@H](N)C(C)C)C(=O)N[C@@H](Cc1cnc[nH]1)C(=O)N1CCC[C@H]1C(=O)N[C@@H](Cc1ccccc1)C(=O)O`, the activity change, negative = inhibition is 2.56% [at 12.4 µM].

As for `CC1(C)CC[C@]2(C(=O)O[C@@H]3O[C@H](CO[C@@H]4O[C@H](CO[C@@H]5O[C@H](CO)[C@H](O)[C@H](O)[C@H]5O)[C@@H](O)[C@H](O)[C@H]4O)[C@@H](O)[C@H](O[C@@H]4O[C@H](CO)[C@@H](O)[C@H](O)[C@H]4O)[C@H]3O)[C@H](O)C[C@]3(C)C(=CCC4[C@@]5(C)CC[C@H](O[C@@H]6OC[C@@H](O)[C@H](O)[C@H]6O)[C@@](C)(C(=O)O)C5CC[C@]43C)[C@@H]2C1` (some centres not stated), the activity change, negative = inhibition is 3.63% [at 12.4 µM].

As for `C=C1C(OC(C)=O)CCC2(C)CC3(O)OC(=O)C(C)=C3CC12` (configuration not stated), the “activity change, negative = inhibition” value was 0.402%. As for `C/C=C(/C)C(=O)OC1CC(C)(C)CC2C3=CCC4C5(C)CCC(OC6OC(C)C(OC7OC(C(=O)O)C(O)C(OC8OC(CO)C(O)C(O)C8OC8OC(CO)C(O)C(O)C8O)C7O)C(O)C6O)C(C)(C)C5CCC4(C)C3(C)C(OC(=O)/C=C/C=C/C=C/CCC)C(OC(C)=O)C12CO` (configuration not stated), the activity change, negative = inhibition was 0.802% [at 12.4 µM]. Consider `CC(C)(Oc1ccc(-c2nc3cc(Cl)ccc3s2)cc1)C(=O)O`, for which the “activity change, negative = inhibition” value is 1.14% [at 114 µM]. In the case of `CNc1nc(Cc2ccccc2)nc2c1CCNC[C@@H]2C`, the “activity change, negative = inhibition” value was -1.54% [at 114 µM].

For `CCCC/C=C\CCCCCc1cc(=O)c2ccccc2n1C`, the “activity change, negative = inhibition” value was 3%.

Consider `CCN(CCN(C)C)C(=O)CNCc1cc(C(N)=O)ccn1`, for which the “activity change, negative = inhibition” value was -10.8% [at 114 µM]. On to `COc1cc(O)c2c(c1)C1(OC2=O)C(C)=CC(=O)C1O` (configuration not stated), for which the “activity change, negative = inhibition” value was -8.42% [at 114 µM]. Regarding `COC(=O)c1ccccc1O[C@@H]1O[C@H](CO[C@@H]2OC[C@@H](O)[C@H](O)[C@H]2O)[C@@H](O)[C@H](O)[C@H]1O`, the “activity change, negative = inhibition” value was 1.22%. Consider `COc1c2c(c(C)c3c1C(=O)OC3)OC1(C)CC(O)C34OC(O)(CCC3(C)C1C2)OC4(C)C` (configuration not stated), for which the “activity change, negative = inhibition” value was 5.43%. Consider `Nc1nc2c(nc(Sc3ccc(Cl)cc3)n2[C@@H]2O[C@@H]3COP(=O)(O)O[C@H]3[C@H]2O)c(=O)[nH]1`, for which the “activity change, negative = inhibition” value is -4.16% [at 114 µM]. With `CC1=C2C3OC(=O)C(C)C3(O)CCC2(C)CCC1` (configuration not stated), the “activity change, negative = inhibition” value was 4.56% [at 114 µM]. For the compound `COC(=O)C1=COC(O[C@@H]2O[C@H](CO)[C@@H](O)[C@H](O)[C@H]2O)[C@@H]2[C@@](C)(O)[C@@H](OC(=O)/C=C/c3ccccc3)C[C@]12O` (some centres not stated), the “activity change, negative = inhibition” value is -6.71%. With `C[C@@H]1O[C@@H](O[C@H]2[C@@H]3C=CO[C@@H](O[C@@H]4O[C@H](CO)[C@@H](O)[C@H](O)[C@H]4O)[C@@H]3[C@@]3(CO)O[C@@H]23)[C@H](O)[C@H](OC(=O)/C=C/c2ccc(O)cc2)[C@H]1OC(=O)/C=C/c1ccc(O)cc1`, the “activity change, negative = inhibition” value was -7.06% [at 30.2 µM].
